FLuc counter: firefly luciferase modulation, counter-screen for miR-21 project; AID 588342; actives 6.9% (n = 360,000); Potency, µM (series often up to 57.5 µM), for the others: at the top dose activity change, negative = inhibition, usual class: inhibitors; purified FLuc, Km substrates, luminescence inhibition; P08659;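 note: plate controls were vehicle for no effect and reference inhibitor for full effect; nearly all actives have a fitted effect of over 55% in size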
Target sequence (P08659 whole entry, looked up): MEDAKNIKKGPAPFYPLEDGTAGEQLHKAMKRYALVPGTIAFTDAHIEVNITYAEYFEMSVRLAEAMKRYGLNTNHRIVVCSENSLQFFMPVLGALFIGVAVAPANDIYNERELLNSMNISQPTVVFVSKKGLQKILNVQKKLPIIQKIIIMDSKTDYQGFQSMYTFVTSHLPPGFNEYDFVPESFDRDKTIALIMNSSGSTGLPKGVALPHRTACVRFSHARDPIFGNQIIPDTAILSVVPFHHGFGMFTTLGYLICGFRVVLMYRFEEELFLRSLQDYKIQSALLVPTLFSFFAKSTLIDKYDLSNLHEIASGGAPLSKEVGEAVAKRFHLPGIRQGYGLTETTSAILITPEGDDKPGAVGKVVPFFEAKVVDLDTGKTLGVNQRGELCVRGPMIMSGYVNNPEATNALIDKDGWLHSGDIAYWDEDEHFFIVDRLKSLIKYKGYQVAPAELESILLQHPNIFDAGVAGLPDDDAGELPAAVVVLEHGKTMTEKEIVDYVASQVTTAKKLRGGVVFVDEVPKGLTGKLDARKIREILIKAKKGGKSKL
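Purified P. pyralis luciferase, 10 nM final, with Km-level 10 uM D-luciferin and 10 uM ATP in 50 mM Tris acetate pH 7.5, 10 mM Mg acetate, 0.01% Tween-20, 0.05% BSA; 6-point qHTS titration about 60 µM downward; luminescence read.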
Rab9 promoter act: Rab9 promoter activation; Potency, µM (series often up to 9.22 µM), inactives show top-dose activation, negative = inhibition, usual class: activators; Huh7 Rab9 promoter-luciferase reporter, luminescence, 24 h; actives 2.8% (n = 320,000); note: % of control where 0% means no effect; nearly all actives have a fitted effect of over 60% in size
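Cell-based reporter: Huh7 stable for Rab9 promoter-driven luciferase, plated in reduced-serum medium with 10% FBS at 1500 cells/well, compound-treated 24 h at 37 °C, luminescence read after 10 min reagent.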
SMN2 splice enh: SMN2 splice variant enhancement | Potency, µM (highest dose often 46.1 µM), for the others: at the top dose activity change, positive = activation, hits mostly activators | HEK293 SMN2-luciferase splicing reporter, luminescence, 30-36 h | actives 2.8% (n = 210,000); note: % of control where 0% means no effect; nearly all actives have a fitted effect of over 55% in size
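HEK293 cells carry an SMN2 minigene-luciferase reporter in which exon 7 inclusion puts luciferase in frame. Cells were seeded at 2000 cells/well, attached for 10-12 hours, then exposed to compounds for 30-36 hours at 37C before ONE-Glo luminescence.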
Luc counter: Kinase-Glo luciferase inhibition (counter-screen); AID 1379; actives 0.28% (n = 200,000); Potency, µM (doses to about 38.3 µM), without a hit: at the highest dose activity change, negative = inhibition, usual class: inhibitors; Kinase-Glo luciferase, ATP luminescence, 8 min; note: % is set by controls: 0 for no effect and ±100 for the full control effect; nearly all actives have a fitted effect of over 60% in size
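Recombinant Kinase-Glo luciferase, 10 uM ATP (linear range), luciferin; imidazole pH 7.2 / KCl / MgCl2 / Tween / BSA buffer; 8 min RT; luminescence.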
NPC1 promoter act: activators of NPC1 promoter. Huh7 NPC1 promoter luciferase reporter, 24 h. Potency, µM (series often up to 9.22 µM), without a hit: at the highest dose activation, hits mostly activators. actives 2.4% (n = 320,000). AID 485313; note: % of control where 0% means no effect; nearly all actives have a fitted effect of over 60% in size
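Stable NPC1-promoter luciferase Huh7 line; cpd (DMSO) 24 h, 37 °C, 5% CO2; Amplite luciferase reagent 10 min RT; luminescence readout. qHTS format.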
ELG1 genotox: genotoxicity induction in ELG1-luciferase HEK293T cells; HEK293T ELG1-luciferase reporter, luminescence, 16 h; AID 504466; Potency, µM (titrated, usually from 46 µM), for the others: at the top dose activity change, positive = activation, most hits filed as activators; actives 1.3% (n = 330,000); note: % of control where 0% means no effect; nearly all actives have a fitted effect of over 60% in size
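After overnight (16 hr) compound treatment at 37 °C, ELG1-luciferase HEK293T cells were lysed with ONE-Glo; luminescence quantified 30 min later at room temperature.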
Starred values were filed as active, the others as inactive; ? = inconclusive; · = not tested or not shown; [ ] = remark or other dose. This is a sample that favours compounds with a hit; in the whole collection about 7.3% have one here. Calls come from the whole dose curve; as a rule, active = well fitted curve in the direction sought with a large enough effect; inconclusive = small, poorly fitted or top-dose-only effect, or another doubt; inactive = no such curve, though single readings can be large; an effect the other way counts as inactive or inconclusive. Potency is the fitted concentration of half-maximal effect.

SMILES	FLuc counter	Rab9 promoter act	SMN2 splice enh	Luc counter	NPC1 promoter act	ELG1 genotox
O=C(c1cnn(C(=O)c2ccc(O)cc2)c1)c1ccccc1O	3.8µM*	0%	-6%	-10%	2%	-4%
C/C(=N\NC(=O)C1CC1)c1ccc2c(c1)OCCO2	-12%	-32%	54%	1%	9%	15%
CC(C)CCNC(=O)NC(=O)CSc1nnc(-c2ccccc2Br)o1	-12%	7%	-16%	-3%	-3%	0%
COc1ccc(/C=N/NC(=O)c2cccc(NC(=O)c3ccccc3Cl)c2)cc1	5.4µM*	-2%	·	·	-19%	0%
COc1cccc(C2CC(=O)Nc3cc4c(cc32)OCCO4)c1OC(C)C (configuration not stated)	6%	0%	8%	4%	2%	-1%
C/C=C/C=C\C(=O)Nc1cccc(C2=NOC3(C2)C[C@@H](C(N)=O)N(C(=O)c2cc([N+](=O)[O-])cc([N+](=O)[O-])c2C)C3)c1 (some centres not stated)	7.6µM*	-1%	·	·	-2%	2%
O=C(/C=C/c1ccco1)Nc1cccnc1Cl	15µM*	4µM*	·	·	4µM*	?
COc1ccc(/C(N)=N/OC(=O)c2ccco2)cc1OC	?	?	11µM*	-2%	?	?
Nc1ccc(-c2nc3ccc(C(=O)O)cc3s2)cc1	0.21µM*	-43%	·	-15%	-39%	?
CC(C)(C)C(=O)N1CCN(c2nc3ccccc3s2)CC1	15µM*	?	·	·	2.5µM*	16%[9.26 µM]
Cn1c(NC(=O)c2cccnc2)nc2ccccc21	?	3.5µM*	13µM*	?	3.2µM*	7%
Cc1cccc2c1OCC/C2=N\NC(=O)COc1ccccc1	19µM*	?	9%	-6%	?	?
COCCNC(=S)Nc1ccc(Cl)c(Cl)c1	-2%	-1%	?	1%	2%	-2%
COc1cccc(-c2cc(C(=O)Nc3cc(OC)c(OC)c(OC)c3)no2)c1	?	-7%	9%	1%	-17%	-23%
CCn1c2ccccc2c2cc(/C=N/NC(=O)c3ccccc3C)ccc21	?	-16%	-72%	-1%	-22%	?
CCCCC(CC)COC(=O)COc1ccc(Cl)cc1Cl (configuration not stated)	·	·	8%	·	·	·
O=C1c2ccccc2-c2ccc(NC(=O)[C@H]3CCCC[C@@H]3C(=O)O)cc21	·	·	-2%[9.22 µM]	0%[7.66 µM]	·	·
CC1(C)CCc2cc(-c3ccnc(=S)[nH]3)ccc2O1	11µM*	0.63µM*	·	·	0.45µM*	1.5µM*
CCc1ccc(S(=O)(=O)c2nnn(-c3cccc(C)c3)c2N)cc1	1%	·	-28%	·	·	·
COc1ccc(CCNC(=O)c2cc(-c3ccccc3)nc3ccccc23)cc1OC	?	·	-4%	·	·	·
Cn1cnc(S(=O)(=O)N2CCCC(C(=O)Nc3ccc(OC(F)(F)F)cc3)C2)c1 (configuration not stated)	1%	·	·	·	·	·
Cc1cccc(NC(=O)CCc2c(C)nn(-c3ccc(N4CCCCC4)nn3)c2C)c1	5.4µM*	?	·	·	?	9%
CCC(=O)N1CCN(c2ccc(NC(=O)c3cc4ccccc4o3)cc2)CC1	?	-2%	-29%	-2%	1%	-3%
Cc1ccc(COc2ccc(/C=N/O)cc2)cc1	5.4µM*	1.3µM*	10µM*	-5%	?	?
CN(C)/C=C/C(=O)c1ccc(F)cc1	-8%	11%	-12%	-3%	-3%	0%
SMILES	FLuc counter	Rab9 promoter act	SMN2 splice enh	Luc counter	NPC1 promoter act	ELG1 genotox
NC(=O)C1CCN(S(=O)(=O)c2ccc(N3CCCCS3(=O)=O)cc2)CC1	0%	·	·	·	·	·
O=C(Nc1nc(-c2ccco2)c(-c2ccco2)s1)C1CCC1	19µM*	-6%	13%	-4%	0%	4%
O=C(Nc1ccc(N2CCCC2=O)cc1)c1cccc(F)c1	5.4µM*	3.2µM*	7.1µM*	7.9µM*	1.6µM*	2.9µM*
CCOC(=O)CSc1nnc(-c2c[nH]c3ccccc23)o1	19µM*	0%	·	·	0%	-3%
O=C(CCSc1nnc(-c2ccccc2)o1)N1CCOCC1	?	3%	?	2%	10%	3%
NS(=O)(=O)c1ccc(NC(=O)/C=C/c2ccco2)cc1	-19%	?	17%	-1%	1%	9%
Cn1c(-c2ccc3ccccc3n2)[n+](C)c2ccccc21	21µM*	-31%	·	·	-12%	-3%
Cc1ccc2oc(C(=O)N(Cc3ccncc3)CC3CCCO3)c(C)c2c1 (configuration not stated)	11µM*	?	·	·	?	?
O=C(OCCN1CCOCC1)c1ccc(Cl)cc1Cl	24µM*	-1%	·	·	1%	9%
Cc1[nH]c2ccccc2c1/C=N/NC(=O)CNC(=O)c1cccs1	4%	1%	·	·	2%	-6%
O=C(c1ccc(S(=O)(=O)Nc2cccc(C(F)(F)F)c2)cc1)N1CCC1	?	6%	·	·	-1%	-9%
Cc1cc(C)cc(NC2=CC(c3cccc(F)c3)N(c3cc(C)cc(C)c3)C2=O)c1 (configuration not stated)	6%	·	2%	·	·	·
O=C(Nc1ccc(Cl)cc1Cl)c1ccc2c(c1)OCCO2	0.3µM*	0.32µM*	·	·	0.4µM*	?
CCN(CC)c1ccc(/C=N/NC(=O)CNC(=O)c2ccc3c(c2)OCCO3)cc1	17µM*	6%	·	·	3%	-3%
CC1CC1c1ccc(/C=C(\C#N)C(=O)Nc2ccc(Cl)cc2)o1 (configuration not stated)	4.8µM*	3.5µM*	8.9µM*	-4%	3.5µM*	?
CCCCC(=O)NC(=S)Nc1cc(C(=O)O)ccc1OC	4%	-8%	3%	-1%	-2%	1%
COc1ccc(C(=O)Nc2nc3ccccc3s2)cc1OC	-3%	-2%	·	-1%	1%	2%
CC(C)Cc1nnc(NC(=O)C23CC4CC(CC(C4)C2)C3)s1	-8%	15%	·	·	7%	-1%
COc1cc(/C=C/c2ccc3c([N+](=O)[O-])cccc3n2)ccc1OCC(=O)O	3.4µM*	0%	·	·	3%	2%
COC(=O)c1ccc(CSc2nc3ccccc3o2)cc1	1.1µM*	0.89µM*	22µM*	-7%	1.6µM*	?
CCOc1cnc(-c2ccc(Cl)cc2)o1	21µM*	15%	16%	6%	0%	9%
CC(C)(C)c1ccc(C(=O)Nc2nnc(C3=COCCO3)o2)cc1	21µM*	-2%	·	·	-3%	-3%

Compound activity: PubChem, National Center for Advancing Translational Sciences (NCATS)
